# Measured values published in PubChem BioAssay (NCATS).
# Values joined by “and” are separate entries in the source; they are usually repeats but may differ in a detail not shown here. Equal entries are not always repeated. Results filed as inconclusive are left out. Where a call stands in place of a potency, no number is given. Active and inactive are the calls of the source. Unless noted, the call rests on the fitted dose curve; in most records, active means well fitted curve in the direction sought with a large enough effect; inconclusive means small, poorly fitted or top-dose-only effect, or another doubt; inactive means no such curve, though single readings can be large; an effect the other way counts as inactive or inconclusive.
# Key:
# [1] = qHTS Assay for Lipid Storage Modulators (AID 1519; calls by dose curve); settings: Drosophila S3 cells, BODIPY lipid droplet/cell ratio, laser cytometry, cells loaded with oleic acid
# How it was run: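 Cells seeded at 5,000 per well were treated with compounds over a concentration series and loaded with oleic acid (400 uM, as added). Lipid droplet fluorescence (488 nm excitation, 500-530 nm channel) was read by laser-scanning cytometry and normalized to 20 uM Triacsin C.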
# [2] = molecular target: DNA repair nuclease/redox regulator APEX1 (Homo sapiens) (UniProt P27695); experiment: qHTS Validation Assay for Inhibitors of the Human Apurinic/apyrimidinic Endonuclease 1 (APE1) (AID 1705;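 further: TAMRA fluorescence gain over two minutes as APE1 cuts a quenched THF abasic duplex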); settings: purified APE1 endonuclease activity, fluorescence, titration; series mostly up to 57.1 µM
# Chain of DNA repair nuclease/redox regulator APEX1 (Homo sapiens) (P27695 whole entry, looked up): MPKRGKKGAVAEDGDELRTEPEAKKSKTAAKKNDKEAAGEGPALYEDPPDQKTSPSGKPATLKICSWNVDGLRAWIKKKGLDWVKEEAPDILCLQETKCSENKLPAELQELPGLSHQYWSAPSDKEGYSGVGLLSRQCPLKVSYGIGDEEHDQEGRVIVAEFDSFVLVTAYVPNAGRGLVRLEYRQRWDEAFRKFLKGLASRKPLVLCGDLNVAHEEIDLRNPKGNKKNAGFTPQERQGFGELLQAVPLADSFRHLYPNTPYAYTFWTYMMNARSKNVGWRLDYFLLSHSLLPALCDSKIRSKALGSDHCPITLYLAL
# How it was run: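 qHTS, 1536-well. APE1 + cpd 15 min RT → 50 nM TAMRA/BHQ-2 THF-abasic dsDNA substrate → kinetic fluorescence, 3 reads/60 s; delta(read3−read1) = reaction progress. No-enzyme buffer = negative control.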
# [3] = Counterscreen for APE1 Inhibitors: Fluorescent Dye Displacement Validation Assay (AID 1707); settings: fluorescent dye displacement from DNA; series mostly up to 57.1 µM
# How it was run: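 Reaction mixture of 250 nM Thiazole Orange and 50 nM double-stranded abasic-site DNA was dispensed, compounds were pin-transferred, and fluorescence was read at endpoint (480 nm ex, 540 nm em). Reduced fluorescence indicated dye displacement by DNA binding.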
# [4] = molecular target: Endonuclease 4 (Escherichia coli (strain K12)) (UniProt P0A6C1); experiment: Counterscreen for APE1 Inhibitors: qHTS Validation Assay for Inhibitors of Endonuclease IV (AID 1708); settings: E. coli endonuclease IV, DNA cleavage fluorescence; series mostly up to 57.1 µM
# How it was run: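 Conditions: 2 nM enzyme, 50 nM TAMRA/BHQ-2 substrate, pH 7.5 Tris buffer with 2 mM MgCl2, RT. Compound preincubation 15 min; readout three fluorescence reads 60 s apart, third-minus-first.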
# [5] = qHTS for differential inhibitors of proliferation of Plasmodium falciparum line 7G8 (AID 1815); settings: Plasmodium falciparum 7G8 proliferation inhibition; series mostly up to 28.7 µM;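 further: parasite growth measured after three days of incubation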; further: potency means the concentration at half of the fitted maximal effect
# [6] = qHTS for differential inhibitors of proliferation of Plasmodium falciparum line D10 (AID 1877); settings: series mostly up to 28.7 µM;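 further: parasites grown with compound for 72 h before DNA staining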; further: potency means the concentration at half of the fitted maximal effect
# [7] = qHTS for differential inhibitors of proliferation of Plasmodium falciparum line 3D7 (AID 1876); further: potency means the concentration at half of the fitted maximal effect; settings: P. falciparum 3D7 proliferation inhibition; series mostly up to 28.7 µM
# [8] = qHTS for differential inhibitors of proliferation of Plasmodium falciparum line Dd2 (AID 1882); settings: Potency: Plasmodium falciparum Dd2 proliferation inhibition; series mostly up to 28.7 µM; further: nearly all actives have a fitted effect of over 65% in size; further: potency means the concentration at half of the fitted maximal effect
# How it was run: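 SYBR Green DNA fluorescence (ex 485, em 535 nm) after overnight lysis quantifies parasite growth; compound exposure lasted 72 h at 37 C on infected red cells at 2.5% hematocrit, 0.3% parasitemia (final). Artemisinin 0.29 uM and vehicle wells define normalization.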
# [9] = qHTS for differential inhibitors of proliferation of Plasmodium falciparum line GB4 (AID 1816); settings: Potency: Plasmodium falciparum GB4 proliferation inhibition; series mostly up to 28.7 µM;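 further: parasite growth measured after 72 h incubation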; further: potency means the concentration at half of the fitted maximal effect
# [10] = measured here: cell count channel max response
# [11] = measured here: lipid channel max response
SMILES,"activity change, negative = inhibition ([1]; at 57.5 µM (top of the series))","max response [1, 10]","max response [1, 11]",outcome [2],outcome [3],outcome [4],Potency [5],Potency [6],Potency [7],Potency [8],Potency [9],"activity change, negative = inhibition ([1]; at 25.7 µM (top of the series))"
CCCc1nc2c(C)cc(-c3nc4ccccc4n3C)cc2n1Cc1ccc(-c2ccccc2C(=O)O)cc1,-11.9% (inactive),-6.13%,-15.7%,,,,,,,,,
Cc1ccccc1C(OCCN(C)C)c1ccccc1 (centres undefined),-0.936% (inactive),-31.3%,-33.7%,inactive,inactive,inactive,3.98 µM (active),inactive,,,,
CCCC(CCC)C(=O)O,7.45% (inactive),23.9%,36.2%,inactive,inactive,inactive,,,,,,
O=c1n(CCCN2CCN(c3cccc(Cl)c3)CC2)nc2ccccn12,10.8% (inactive) and -2.4% (inactive),20.6% and -14.9%,37% and -15.6%,inactive,inactive,inactive,,inactive,inactive,inactive,,
CCOC(=O)N1CCC(=C2c3ccc(Cl)cc3CCc3cccnc32)CC1,3.85% (inactive),1.57%,11.7%,inactive,inactive,inactive,2.24 µM (active),10 µM (active),12.6 µM (active),10 µM (active),10 µM (active),
NC(N)=NC(=O)c1nc(Cl)c(N)nc1N,,,,inactive,,inactive,,,,,,
Cc1cn[nH]c1,,,,,inactive,inactive,inactive,inactive,inactive,inactive,inactive,
O=C1CCc2cc(OCCCCc3nnnn3C3CCCCC3)ccc2N1,-9.74% (inactive),-20.7%,-27.2%,inactive,inactive,,14.1 µM (active),,,inactive,,
Nc1nc2c(ncn2COCCO)c(=O)[nH]1,,,,inactive,inactive,inactive,inactive,inactive,inactive,inactive,inactive,
CN1CCN(CCCN2c3ccccc3Sc3ccc(C(F)(F)F)cc32)CC1,7.35% (inactive),-17.1% and 19.1%,-20.9% and 29.4%,inactive,inactive,,3.98 µM (active),11.2 µM (active),7.08 µM (active),12.6 µM (active),4.47 µM (active),-6.05% (inactive)
Cn1cnc([N+](=O)[O-])c1Sc1ncnc2nc[nH]c12,0.323% (inactive) and -0.298% (inactive),0.534% and 6.17% and -33.4%,0.0916% and 9.95% and -32.9%,inactive,inactive,inactive,,,12.6 µM (active),,,-1.38% (inactive)
O=c1[nH]cnc2[nH]ncc12,3.88% (inactive) and -0.195% (inactive),3.2% and 58%,12.9% and 60.4%,inactive,inactive,inactive,inactive,inactive,inactive,inactive,inactive,
CC(C)NCC(O)COc1ccc(COCCOC(C)C)cc1 (centres undefined),,,,,inactive,inactive,,inactive,inactive,inactive,,
C1COC(NC(C2CC2)C2CC2)=N1,,3.69%,-12.8%,inactive,inactive,inactive,7.94 µM (active),,,,,-4.99% (inactive)
CC(C)(Sc1ccc(CCN(CCCCC2CCCCC2)C(=O)NC2CCCCC2)cc1)C(=O)O,-0.767% (inactive),16.5%,13.3%,inactive,inactive,,,inactive,inactive,inactive,,
OC(CN1CCC(Cc2ccc(F)cc2)CC1)c1ccc(Cl)cc1 (centres undefined),,,,inactive,inactive,inactive,0.501 µM (active),2.51 µM (active),1.26 µM (active),1.26 µM (active),0.355 µM (active),
Cc1[nH]c(=O)c(C#N)cc1-c1ccc2nccn2c1,-1.62% (inactive),25.3%,21.7%,inactive,inactive,inactive,inactive,,inactive,inactive,inactive,
c1ccc([C@H]2CN3CCSC3=N2)cc1,0.161% (inactive),21.4%,20.7%,inactive,inactive,inactive,inactive,inactive,inactive,inactive,,
CC(C)(C)NCC(O)c1ccc(O)c(CO)c1 (centres undefined),0.332% (inactive) and 5.35% (inactive),11.9% and -13.2%,15.4% and -7.47%,inactive,inactive,inactive,,,,,,
CCn1cc(C(=O)O)c(=O)c2cc(F)c(N3CCNC(C)C3)c(F)c21 (centres undefined),5.34% (inactive),16.3%,26.1%,inactive,inactive,,,,11.2 µM (active),,,
NC(=O)c1cnccn1,8.38% (inactive),10.7%,23.4%,inactive,inactive,inactive,inactive,inactive,inactive,inactive,inactive,
O=NN(CCCl)C(=O)NCCCl,-2.32% (inactive),-3.08%,-6.13%,inactive,inactive,,inactive,,inactive,inactive,inactive,
CC(C)C[C@H](NC(=O)[C@@H](O)[C@H](N)Cc1ccccc1)C(=O)O,-0.597% (inactive),-1.56%,-0.689%,,inactive,inactive,2.51 µM (active),2.82 µM (active),0.631 µM (active),2.24 µM (active),2.51 µM (active),
NNCCc1ccccc1,11.9% (inactive),3.17% and -11.1%,-2.33% and 4.58%,inactive,inactive,inactive,,inactive,,inactive,,1.11% (inactive)
Oc1ccc(C2CNCCc3c2cc(O)c(O)c3Cl)cc1 (centres undefined),,,,inactive,inactive,inactive,,11.2 µM (active),10 µM (active),inactive,10 µM (active),
CC(C[N+](C)(C)C)OC(N)=O (centres undefined),0.608% (inactive),-11.2%,-6.21%,inactive,inactive,inactive,inactive,inactive,inactive,inactive,inactive,
CNC[C@H](O)c1cccc(O)c1,0.239% (inactive),20.5%,21.2%,inactive,inactive,inactive,inactive,inactive,inactive,inactive,inactive,
